# In the supplement of paper PMC8253809:
# System: SUDIPGVI (diffuse intrinsic pontine glioma line)
# Assay: growth inhibition (% activity, log2 RLU normalised to DMSO / staurosporine); higher = more growth inhibition
# Settings: 33 µM
# Outline: (§1)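 Approved drugs were tested in triplicate at a single final concentration of about 33 μM for 7 days at 37 °C, 5% CO2, on pHGG cell lines and H9-derived neural stem cells. Readout was CellTiter-Glo luminescence, log2-transformed and scaled per plate to % activity between solvent and positive control wells. The median over replicates gives the growth-inhibition value.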
row,SMILES,growth inhibition [%]
1,CCCNC(C)C(=O)Nc1ccccc1C (stereo not drawn),-0.942
2,NS(=O)(=O)c1cc2c(cc1Cl)NCNS2(=O)=O,0.531
3,CCCNC(C)C(=O)Nc1c(C)csc1C(=O)OC (stereo not drawn),2.98
4,C[C@@H](O)[C@H]1C(=O)N2C(C(=O)O)=C(S[C@@H]3CN[C@H](C(=O)N(C)C)C3)[C@H](C)[C@H]12,-2.04
5,O=C(O)c1cc(/N=N/c2ccc(S(=O)(=O)Nc3ccccn3)cc2)ccc1O,1.96
6,CN1C(CCl)Nc2cc(Cl)c(S(N)(=O)=O)cc2S1(=O)=O (stereo not drawn),1.21
7,COc1ccc2cc1Oc1ccc(cc1)C[C@H]1c3c(cc4c(c3Oc3cc5c(cc3OC)CCN(C)[C@@H]5C2)OCO4)CCN1C,3.68
8,CCN1CCN(C(=O)N[C@@H](C(=O)N[C@@H]2C(=O)N3[C@@H]2SC(C)(C)[C@@H]3C(=O)O)c2ccccc2)C(=O)C1=O,0.068
9,COc1ccc(C2C(=O)c3ccccc3C2=O)cc1,-1.7
10,[Na+].[Na+].[Na+].[O]=[V]([O-])([O-])[O-],-0.971
11,Cc1noc(NS(=O)(=O)c2ccc(N)cc2)c1C,-0.478
12,N#C[C@@H]1CCCN1C(=O)CNC12CC3CC(CC(O)(C3)C1)C2,-3.27
13,Oc1ccc(OCc2ccccc2)cc1,-1.42
14,CN(C)c1ccc(C(=C2C=CC(=[N+](C)C)C=C2)c2ccc(N(C)C)cc2)cc1,50
15,C[C@@H](O[C@H]1OCCN(Cc2n[nH]c(=O)[nH]2)[C@H]1c1ccc(F)cc1)c1cc(C(F)(F)F)cc(C(F)(F)F)c1,5.21
16,Cc1c(C(=O)NN2CCCCC2)nn(-c2ccc(Cl)cc2Cl)c1-c1ccc(Cl)cc1,-7.47
17,Cc1nnc(C(=O)NC(C)(C)c2nc(C(=O)NCc3ccc(F)cc3)c(O)c(=O)n2C)o1,2.47
18,Cn1c(=O)c2[nH]cnc2n(C)c1=O,-2.69
19,CCCCCCCCCCCCCCCCCCCCCCO,1.92
20,CC(C(=O)O)c1ccc(-c2ccccc2)c(F)c1 (stereo not drawn),2.75

row,SMILES,growth inhibition [%]
1,NC(N)=Nc1nc(CSCC/C(N)=N/S(N)(=O)=O)cs1,-8.72
2,Nc1ccn(C[C@@H](CO)OCP(=O)(O)O)c(=O)n1,1.15
3,N[C@@H]1CN(c2c(F)cc3c(=O)c(C(=O)O)cn([C@@H]4C[C@@H]4F)c3c2Cl)CC12CC2,3.9
4,C=Cc1c(C)c2cc3nc(cc4[nH]c(cc5nc(cc1[nH]2)C(C)=C5CCC(=O)O)c(CCC(=O)OC)c4C)C1(C)C3=CC=C(C(=O)OC)C1C(=O)OC (stereo not drawn),-1.11
5,N=c1nc(N2CCCCC2)cc(N)n1O,1.35
6,CC(=O)OCC(=O)[C@@]1(O)[C@H](C)C[C@H]2[C@@H]3CCC4=CC(=O)C=C[C@]4(C)[C@@]3(F)[C@@H](O)C[C@@]21C,3.94
7,Cc1ccc2c(Cl)cc(Cl)c(O)c2n1,5.64
8,CCOC(=O)C1=C[C@@H](OC(CC)CC)[C@H](NC(C)=O)[C@@H](N)C1,0.0268
9,O=c1cc[nH]c(=O)[nH]1,1.23
10,CC(C[N+](C)(C)C)OC(N)=O (stereo not drawn),-2.52
11,Cc1cccc(N(C)C(=S)Oc2ccc3ccccc3c2)c1,-3.26
12,O=C1c2c(O)ccc(O)c2C(=O)c2c(NCCNCCO)ccc(NCCNCCO)c21,35.8
13,CCN1CCCC1CNC(=O)c1cc(S(N)(=O)=O)ccc1OC (stereo not drawn),3.68
14,O=C1O[C@H]([C@@H](O)CO)C([O-])=C1O.[Na+],-6.63
15,Cc1cc(C(C)(C)C)cc(C)c1CC1=NCCN1,-2.26
16,Cc1ccc(-c2cc(C(F)(F)F)nn2-c2ccc(S(N)(=O)=O)cc2)cc1,1.64
17,CC[C@@H]([C@H](C)O)n1ncn(-c2ccc(N3CCN(c4ccc(OC[C@@H]5CO[C@@](Cn6cncn6)(c6ccc(F)cc6F)C5)cc4)CC3)cc2)c1=O,-1.64
18,O=C1CCc2ccc(OCCCCN3CCN(c4cccc(Cl)c4Cl)CC3)cc2N1,4.51
19,CC(C)(C#N)c1cc(Cn2cncn2)cc(C(C)(C)C#N)c1,2.45

# System: SUDIPGXIII (diffuse intrinsic pontine glioma line)
# Assay: as above
# Settings: 33 µM
# Outline: as §1
row,SMILES,growth inhibition [%]
1,CCCNC(C)C(=O)Nc1ccccc1C (stereo not drawn),-0.434
2,NS(=O)(=O)c1cc2c(cc1Cl)NCNS2(=O)=O,1.25
3,CCCNC(C)C(=O)Nc1c(C)csc1C(=O)OC (stereo not drawn),-0.525
4,C[C@@H](O)[C@H]1C(=O)N2C(C(=O)O)=C(S[C@@H]3CN[C@H](C(=O)N(C)C)C3)[C@H](C)[C@H]12,0.717
5,O=C(O)c1cc(/N=N/c2ccc(S(=O)(=O)Nc3ccccn3)cc2)ccc1O,-0.524
6,CN1C(CCl)Nc2cc(Cl)c(S(N)(=O)=O)cc2S1(=O)=O (stereo not drawn),-13.7
7,COc1ccc2cc1Oc1ccc(cc1)C[C@H]1c3c(cc4c(c3Oc3cc5c(cc3OC)CCN(C)[C@@H]5C2)OCO4)CCN1C,1.63
8,CCN1CCN(C(=O)N[C@@H](C(=O)N[C@@H]2C(=O)N3[C@@H]2SC(C)(C)[C@@H]3C(=O)O)c2ccccc2)C(=O)C1=O,-11.8
9,COc1ccc(C2C(=O)c3ccccc3C2=O)cc1,1.54
10,[Na+].[Na+].[Na+].[O]=[V]([O-])([O-])[O-],1.36
11,Cc1noc(NS(=O)(=O)c2ccc(N)cc2)c1C,-3.55
12,N#C[C@@H]1CCCN1C(=O)CNC12CC3CC(CC(O)(C3)C1)C2,-3.49
13,Oc1ccc(OCc2ccccc2)cc1,-1.26
14,CN(C)c1ccc(C(=C2C=CC(=[N+](C)C)C=C2)c2ccc(N(C)C)cc2)cc1,74.4
15,C[C@@H](O[C@H]1OCCN(Cc2n[nH]c(=O)[nH]2)[C@H]1c1ccc(F)cc1)c1cc(C(F)(F)F)cc(C(F)(F)F)c1,10.1
16,Cc1c(C(=O)NN2CCCCC2)nn(-c2ccc(Cl)cc2Cl)c1-c1ccc(Cl)cc1,3.18
17,Cc1nnc(C(=O)NC(C)(C)c2nc(C(=O)NCc3ccc(F)cc3)c(O)c(=O)n2C)o1,0.152
18,Cn1c(=O)c2[nH]cnc2n(C)c1=O,-1.98
19,CCCCCCCCCCCCCCCCCCCCCCO,1.68
20,CC(C(=O)O)c1ccc(-c2ccccc2)c(F)c1 (stereo not drawn),-0.916

row,SMILES,growth inhibition [%]
1,NC(N)=Nc1nc(CSCC/C(N)=N/S(N)(=O)=O)cs1,-0.00988
2,Nc1ccn(C[C@@H](CO)OCP(=O)(O)O)c(=O)n1,1.19
3,N[C@@H]1CN(c2c(F)cc3c(=O)c(C(=O)O)cn([C@@H]4C[C@@H]4F)c3c2Cl)CC12CC2,-3.35
4,C=Cc1c(C)c2cc3nc(cc4[nH]c(cc5nc(cc1[nH]2)C(C)=C5CCC(=O)O)c(CCC(=O)OC)c4C)C1(C)C3=CC=C(C(=O)OC)C1C(=O)OC (stereo not drawn),-2.15
5,N=c1nc(N2CCCCC2)cc(N)n1O,-1.69
6,CC(=O)OCC(=O)[C@@]1(O)[C@H](C)C[C@H]2[C@@H]3CCC4=CC(=O)C=C[C@]4(C)[C@@]3(F)[C@@H](O)C[C@@]21C,1.28
7,Cc1ccc2c(Cl)cc(Cl)c(O)c2n1,3.89
8,CCOC(=O)C1=C[C@@H](OC(CC)CC)[C@H](NC(C)=O)[C@@H](N)C1,-0.397
9,O=c1cc[nH]c(=O)[nH]1,-16.8
10,CC(C[N+](C)(C)C)OC(N)=O (stereo not drawn),0.126
11,Cc1cccc(N(C)C(=S)Oc2ccc3ccccc3c2)c1,0.248
12,O=C1c2c(O)ccc(O)c2C(=O)c2c(NCCNCCO)ccc(NCCNCCO)c21,39.8
13,CCN1CCCC1CNC(=O)c1cc(S(N)(=O)=O)ccc1OC (stereo not drawn),0.786
14,O=C1O[C@H]([C@@H](O)CO)C([O-])=C1O.[Na+],2.95
15,Cc1cc(C(C)(C)C)cc(C)c1CC1=NCCN1,-0.432
16,Cc1ccc(-c2cc(C(F)(F)F)nn2-c2ccc(S(N)(=O)=O)cc2)cc1,0.102
17,CC[C@@H]([C@H](C)O)n1ncn(-c2ccc(N3CCN(c4ccc(OC[C@@H]5CO[C@@](Cn6cncn6)(c6ccc(F)cc6F)C5)cc4)CC3)cc2)c1=O,0.673
18,O=C1CCc2ccc(OCCCCN3CCN(c4cccc(Cl)c4Cl)CC3)cc2N1,14.8
19,CC(C)(C#N)c1cc(Cn2cncn2)cc(C(C)(C)C#N)c1,1.01
